Calls of active or inactive are those of the source.
Assays:
[1] = optical density shifts of acrAB sulA E. coli – strain DRC41, OD650, 48 h, E. coli filamentation inducer project, primary screen (AID 1152); details: higher = more signal, called active from +8 up or from −8 down;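 note: E. coli MC1000 strain DRC41 lacking acrAB efflux pump and sulA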
[2] = probe aLefty1 binding on compound microarray – biochemical, small-molecule microarray, 635/667 nm fluorescence, primary screen (AID 1153); details: higher = more signal;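 note: score merges spot fluorescence with signal-to-noise ratio from the scanned slide images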
[3] = plasmodial surface anion channel blockers, osmotic lysis – cell-based, P. falciparum Indochina, OD700, 1 h, primary screen (AID 1154); details: P. falciparum Indochina infected RBC osmotic lysis, higher = more signal, called active from +8 up or from −8 down
[4] = plasmodial surface anion channel blockers, osmotic lysis – cell-based, P. falciparum Indochina, OD700, 2 h, primary screen (AID 1155);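 note: lysis reports solute entry through the parasite surface anion channel PSAC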; details: P. falciparum Indochina infected erythrocytes, higher = more signal, called active from +8 up or from −8 down
[5] = changes in parasitized red cell lysis, either direction – P. falciparum Indochina, OD700, 3 h, PSAC antagonist project, primary screen (AID 1156); details: P. falciparum-infected erythrocytes, osmotic lysis, higher = more signal, called active from +8 up or from −8 down
[6] = plasmodial surface anion channel blockers, osmotic lysis – cell-based, P. falciparum Indochina, OD700, 18 h, primary screen (AID 1157); details: P. falciparum Indochina infected erythrocytes, osmotic lysis OD700, 18 h; higher = more signal, called active from +8 up or from −8 down
[7] = S6 kinase pathway phospho-S6 level changes – cell-based, A549, cytoblot, luminescence, serum-stimulated, primary screen (AID 1158); details: 5 h, higher = more signal;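 note: serum-stimulated A549 lung adenocarcinoma cells; signal is phosphorylated S6 detected by cytoblot immunostaining with HRP secondary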
[8] = molecular target: NADPH oxidase 2 (Homo sapiens) (UniProt P04839); assay: compounds shifting NOX2 Amplex Red fluorescence – cell-based, HEK293-NOX2, PMA-stimulated, NOX inhibitor project, primary screen (AID 1159); details: 45 min, higher = more signal, called active from +8 up or from −8 down; note: test concentration not given here
[9] = molecular target: NADPH oxidase 4 (Homo sapiens) (UniProt Q9NPH5); assay: compounds shifting NOX4 Amplex Red fluorescence – cell-based, HEK293-NOX4, tetracycline-induced, NOX inhibitor project, primary screen (AID 1160); details: HEK293-NOX4, Amplex Red H2O2 fluorescence, 45 min; higher = more signal, called active from +8 up or from −8 down
[10] = molecular target: NADPH oxidase 5 (Homo sapiens) (UniProt Q96PH1); assay: compounds shifting NOX5 Amplex Red fluorescence – cell-based, HEK293-NOX5, NOX inhibitor project, primary screen (AID 1161); details: HEK293-NOX5, ionomycin, 45 min, higher = more signal
[11] = compound effects on lung adenocarcinoma cell viability – A549, calcein-AM fluorescence, 48 h, basal, profiling panel (AID 1162); details: higher = more signal; note: test concentration not given here
[12] = compound effects on differentiated 3T3-L1 adipocyte viability – cell-based, 3T3-L1 adipocytes, calcein-AM fluorescence, 48 h, basal, profiling panel (AID 1163); details: 3T3-L1 adipocytes viability, higher = more signal; note: test concentration not given here
[13] = compound effects on hepatocellular carcinoma cell viability – HepG2, calcein-AM fluorescence, 48 h, basal, profiling panel (AID 1164); details: higher = more signal; note: test concentration not given here
[14] = compound effects on multiple myeloma cell viability – MM1S, calcein-AM fluorescence, 48 h, basal, profiling panel (AID 1165); details: higher = more signal;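 note: viability of MM1S multiple myeloma cells under basal unstimulated conditions; test concentration not given here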
[15] = calcein-AM signal in unstimulated myeloma cells – cell-based, calcein-AM fluorescence, 48 h, PK04 Diversity Set, profiling panel (AID 1166); details: RPMI8226 myeloma viability, higher = more signal;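 note: cells grown under basal conditions without added stimulus; test concentration not given here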
[16] = JC-1 mitochondrial signal, unstimulated HepG2 cells – cell-based, JC-1 fluorescence, 24 h, 100 nL compound, profiling panel (AID 1167); details: HepG2 mitochondrial potential, higher = more signal; note: test concentration not given here
[17] = JC-1 mitochondrial signal, unstimulated adipocytes – cell-based, JC-1 fluorescence, 3T3-L1 adipocytes, 24 h, 100 nL compound, profiling panel (AID 1168); details: JC-1 mitochondrial fluorescence, higher = more signal, called active from +8 up or from −8 down; note: test concentration not given here
[18] = JC-1 mitochondrial signal, unstimulated myeloma cells – cell-based, JC-1 fluorescence, RPMI8226, 24 h, 100 nL compound, profiling panel (AID 1169); details: JC-1 mitochondrial potential fluorescence, higher = more signal; note: test concentration not given here
[19] = JC-1 mitochondrial signal, unstimulated MM1S myeloma – cell-based, JC-1 fluorescence, 24 h, 100 nL compound, profiling panel (AID 1170); details: MM1S mitochondrial potential, higher = more signal; note: test concentration not given here
[20] = resazurin metabolic signal in A549 cells – cell-based, resazurin fluorescence, 24 h, PK04 Diversity Set, profiling panel (AID 1171); details: A549 viability, higher = more signal, called active from +8 up or from −8 down; note: test concentration not given here

Chain of NADPH oxidase 5 (Homo sapiens) (Q96PH1 whole entry, looked up): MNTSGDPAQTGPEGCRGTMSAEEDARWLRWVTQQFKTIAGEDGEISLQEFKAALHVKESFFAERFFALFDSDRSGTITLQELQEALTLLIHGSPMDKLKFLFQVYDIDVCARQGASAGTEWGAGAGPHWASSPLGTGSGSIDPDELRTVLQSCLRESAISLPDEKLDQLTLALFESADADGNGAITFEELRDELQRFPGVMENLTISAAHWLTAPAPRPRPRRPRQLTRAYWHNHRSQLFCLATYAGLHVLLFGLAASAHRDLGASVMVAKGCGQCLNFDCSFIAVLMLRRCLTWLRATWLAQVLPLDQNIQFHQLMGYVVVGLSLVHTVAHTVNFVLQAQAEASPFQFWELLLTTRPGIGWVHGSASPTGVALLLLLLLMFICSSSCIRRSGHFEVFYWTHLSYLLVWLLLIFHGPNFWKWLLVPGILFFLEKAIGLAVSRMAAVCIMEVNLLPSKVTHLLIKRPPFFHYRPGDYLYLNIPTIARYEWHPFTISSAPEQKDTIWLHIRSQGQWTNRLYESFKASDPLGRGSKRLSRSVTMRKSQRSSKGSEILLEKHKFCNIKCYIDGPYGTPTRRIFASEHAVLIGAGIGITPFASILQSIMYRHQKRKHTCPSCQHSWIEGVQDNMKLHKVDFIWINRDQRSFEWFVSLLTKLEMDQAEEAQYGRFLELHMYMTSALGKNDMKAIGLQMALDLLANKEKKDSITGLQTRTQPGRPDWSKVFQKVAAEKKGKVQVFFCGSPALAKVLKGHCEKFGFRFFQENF
Chain of NADPH oxidase 4 (Homo sapiens) (Q9NPH5 whole entry, looked up): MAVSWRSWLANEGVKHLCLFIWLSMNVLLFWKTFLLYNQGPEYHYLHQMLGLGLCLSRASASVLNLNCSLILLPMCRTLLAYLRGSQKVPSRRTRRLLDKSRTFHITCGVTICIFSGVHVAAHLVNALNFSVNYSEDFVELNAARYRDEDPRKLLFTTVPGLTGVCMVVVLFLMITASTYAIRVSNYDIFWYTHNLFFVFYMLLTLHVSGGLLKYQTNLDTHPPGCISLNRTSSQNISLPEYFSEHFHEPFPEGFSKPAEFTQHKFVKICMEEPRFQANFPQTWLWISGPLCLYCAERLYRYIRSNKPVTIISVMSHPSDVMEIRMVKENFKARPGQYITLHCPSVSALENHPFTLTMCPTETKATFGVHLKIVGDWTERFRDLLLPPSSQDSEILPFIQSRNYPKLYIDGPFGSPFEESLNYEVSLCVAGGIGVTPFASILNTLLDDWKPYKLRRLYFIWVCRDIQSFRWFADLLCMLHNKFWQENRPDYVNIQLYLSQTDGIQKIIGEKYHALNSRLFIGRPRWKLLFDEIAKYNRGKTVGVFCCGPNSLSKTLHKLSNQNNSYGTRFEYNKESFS
Chain of NADPH oxidase 2 (Homo sapiens) (P04839 whole entry, looked up): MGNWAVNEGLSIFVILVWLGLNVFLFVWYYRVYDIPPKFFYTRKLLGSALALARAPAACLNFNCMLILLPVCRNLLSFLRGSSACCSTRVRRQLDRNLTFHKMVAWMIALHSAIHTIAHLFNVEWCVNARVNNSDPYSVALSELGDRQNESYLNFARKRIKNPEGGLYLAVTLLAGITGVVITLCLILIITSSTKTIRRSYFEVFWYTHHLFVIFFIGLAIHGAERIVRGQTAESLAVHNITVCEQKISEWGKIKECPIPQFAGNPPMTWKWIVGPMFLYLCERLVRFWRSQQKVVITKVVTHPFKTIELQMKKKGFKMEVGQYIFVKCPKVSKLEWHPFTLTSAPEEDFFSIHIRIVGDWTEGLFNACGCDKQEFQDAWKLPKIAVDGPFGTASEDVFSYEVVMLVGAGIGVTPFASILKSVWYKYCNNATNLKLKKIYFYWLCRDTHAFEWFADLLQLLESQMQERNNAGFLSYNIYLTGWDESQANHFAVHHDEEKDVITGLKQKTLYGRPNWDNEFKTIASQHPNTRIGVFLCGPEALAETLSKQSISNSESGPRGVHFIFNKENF

## CC(C)=CCCC(C)=CCON=C1C[C@@H](O)[C@@H](O)[C@@H]2[C@@H]3C(=O)N(c4ccc(F)cc4F)C(=O)[C@@H]3CC[C@H]12
[1]
  z-score: -0.061 (inactive)
[2]
  composite z-score: 0.173
[3]
  z-score: 13.7 (active)
[4]
  z-score: 0.545 (inactive)
[5]
  z-score: 2.8 (inactive)
[6]
  z-score: -0.87 (inactive)
[7]
  z-score: -0.0997
[8]
  z-score: -0.0501 (inactive)
[9]
  z-score: -1.83 (inactive)
[10]
  z-score: -4.58
[11]
  z-score: -1.39
[12]
  z-score: 0.719
[13]
  z-score: 0.0201
[14]
  z-score: -3.06
[15]
  z-score: 0.579
[16]
  z-score: -2.26
[17]
  z-score: 0.866 (inactive)
[18]
  z-score: -0.786
[19]
  z-score: -1.55
[20]
  z-score: 0.619 (inactive)

## O=C(NN=C1C[C@@H](O)[C@@H](O)[C@@H]2[C@@H]3C(=O)N(C4CCCCC4)C(=O)[C@@H]3CC[C@@H]12)OCc1ccccc1
[1]
  z-score: 0.536 (inactive)
[2]
  composite z-score: -0.407
[3]
  z-score: 4.15 (inactive)
[4]
  z-score: 0.586 (inactive)
[5]
  z-score: 0.228 (inactive)
[6]
  z-score: 0.229 (inactive)
[7]
  z-score: -0.146
[8]
  z-score: -0.457 (inactive)
[9]
  z-score: -0.223 (inactive)
[10]
  z-score: 0.118
[11]
  z-score: 0.225
[12]
  z-score: 0.487
[13]
  z-score: 0.621
[14]
  z-score: 0.495
[15]
  z-score: -0.697
[16]
  z-score: -0.502
[17]
  z-score: -0.247 (inactive)
[18]
  z-score: -0.369
[19]
  z-score: -0.309
[20]
  z-score: -0.24 (inactive)

## CC(C)(C)N1C(=O)[C@H]2[C@H]3[C@H](O)[C@H](O)CC(=O)[C@@H]3CC[C@H]2C1=O
[1]
  z-score: -0.767 (inactive)
[2]
  composite z-score: -0.147
[3]
  z-score: 0.126 (inactive)
[4]
  z-score: 0.0976 (inactive)
[5]
  z-score: -1.24 (inactive)
[6]
  z-score: -0.0131 (inactive)
[7]
  z-score: 0.413
[8]
  z-score: -3.23 (inactive)
[9]
  z-score: 0.0825 (inactive)
[10]
  z-score: 0.309
[11]
  z-score: -0.743
[12]
  z-score: 0.436
[13]
  z-score: 0.178
[14]
  z-score: -0.102
[15]
  z-score: -0.052
[16]
  z-score: -0.323
[17]
  z-score: -0.715 (inactive)
[18]
  z-score: 0.967
[19]
  z-score: 0.419
[20]
  z-score: 0.756 (inactive)

## CCCCC#C[C@@H]1C=C[C@H](Oc2cc(OC)c(OC)c(OC)c2)[C@@H](COC(=O)OCC)O1
[1]
  z-score: 0.525 (inactive)
[2]
  composite z-score: -0.147
[3]
  z-score: 8.03 (active)
[4]
  z-score: 0.673 (inactive)
[5]
  z-score: -0.172 (inactive)
[6]
  z-score: 0.0018 (inactive)
[7]
  z-score: -0.153
[8]
  z-score: -1.82 (inactive)
[9]
  z-score: 0.215 (inactive)
[10]
  z-score: -2.66
[11]
  z-score: 1.75
[12]
  z-score: -0.931
[13]
  z-score: 0.928
[14]
  z-score: -2.65
[15]
  z-score: -1.86
[16]
  z-score: -0.163
[17]
  z-score: 0.841 (inactive)
[18]
  z-score: 0.23
[19]
  z-score: -0.254
[20]
  z-score: -0.108 (inactive)

## COc1cc(O)c(C(=O)C=Cc2ccc3c(c2)OCO3)c(OC)c1
[1]
  z-score: -0.59 (inactive)
[2]
  composite z-score: 0.0056
[3]
  z-score: 18.9 (active)
[4]
  z-score: 2.42 (inactive)
[5]
  z-score: 0.484 (inactive)
[6]
  z-score: 0.885 (inactive)
[7]
  z-score: -0.523
[8]
  z-score: 0.0679 (inactive)
[9]
  z-score: 0.142 (inactive)
[10]
  z-score: -0.0252
[11]
  z-score: -0.553
[12]
  z-score: 0.154
[13]
  z-score: -0.932
[14]
  z-score: -1.62
[15]
  z-score: -1.36
[16]
  z-score: -0.591
[17]
  z-score: -0.646 (inactive)
[18]
  z-score: -0.23
[19]
  z-score: -0.533
[20]
  z-score: 0.0731 (inactive)
